High-throughput results from PubChem.
A selection: hits, their analogues and other compounds. The true share with any hit is near 2.2%.
TLR9-MyD88 inh = inhibitors of TLR9-MyD88 association in cells, primary screen, cell-based, CHO, BLA complementation, fluorescence. CCF4 FRET ratio. inhibition, % at 4.98 µM. actives 0.21% (n = 340,000). AID 504734, 2011;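 active means inhibition above the mean over all tested compounds plus 3 SD, cut at about 21% in these data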
TMEM16A act = TMEM16A chloride channel activators or potentiators, primary screen, cell-based, HTS | Anoctamin-1 (Mus musculus), Q8BHY3 | B-score at 10 µM | actives 0.3% (n = 340,000) | AID 623877, 2012 | HEK293 TMEM16A/YFP-H148Q/I152L, iodide quench fluorescence; stronger effect = lower value;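 active means fluorescence-ratio B-score plate-corrected deviation score at least 3 library SD below zero, with starting fluorescence score within 5 deviations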;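 further: channel opened by trigger with iodide after compound preincubation; score built on the fluorescence ratio of max minus min over baseline; more negative score means more quench and so TMEM16A activation or potentiation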
TMEM16A inh = TMEM16A chloride channel inhibitors, primary screen, cell-based, HTS. Anoctamin-1 (Mus musculus), Q8BHY3. HEK293 TMEM16A/YFP iodide influx fluorescence, ionomycin. normalized B-score (activity score, 25-100; higher = stronger inhibition) at 10 µM. actives 1.2% (n = 310,000). AID 588511, 2011;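 active means ratio plate-corrected score three or more library SD toward inhibition, starting fluorescence score within five deviations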;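 further: score derived from kinetic fluorescence span divided by baseline fluorescence per well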
TLR4 MyD88 comp = inhibitors of TLR4-MyD88 association in cells, primary screen, cell-based, HeLa CL3-4, BLA complementation, FRET ratio; HeLa CL3-4 TLR4/MyD88 BLA complementation; inhibition, % at 8.4 µM; actives 0.18% (n = 200,000); in the data active means inhibition above about 25%
NOD2-RIPK2 inh = NOD2-RIPK2 binding disruptors in cells, primary screen, fluorescence, CHO cells, BLA complementation | CCF4 ratio | Receptor-interacting serine/threonine-protein kinase 2 (Homo sapiens), O43353 | inhibition, % at 4.98 µM | actives 0.38% (n = 360,000); in the data active means inhibition above about 21%
Target sequence (O43353 whole entry, looked up): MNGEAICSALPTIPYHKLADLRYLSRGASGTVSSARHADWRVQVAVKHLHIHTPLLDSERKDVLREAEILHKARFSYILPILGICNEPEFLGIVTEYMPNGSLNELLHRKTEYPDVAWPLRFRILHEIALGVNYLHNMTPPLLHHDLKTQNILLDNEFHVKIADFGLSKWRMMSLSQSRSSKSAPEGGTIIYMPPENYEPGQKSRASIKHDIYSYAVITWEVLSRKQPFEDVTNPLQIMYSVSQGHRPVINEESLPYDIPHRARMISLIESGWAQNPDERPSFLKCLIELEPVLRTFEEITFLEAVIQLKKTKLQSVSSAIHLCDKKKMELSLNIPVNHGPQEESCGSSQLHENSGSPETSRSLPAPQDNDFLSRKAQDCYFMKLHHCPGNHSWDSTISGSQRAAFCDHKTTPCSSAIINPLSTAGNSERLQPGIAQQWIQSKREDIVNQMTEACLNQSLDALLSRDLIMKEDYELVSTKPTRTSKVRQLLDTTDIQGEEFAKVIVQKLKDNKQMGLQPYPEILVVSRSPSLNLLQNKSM
GRK2 inh = compounds blocking aptamer binding on GRK2 – biochemical, human GRK2, bead flow cytometry, HTS, primary screen. Beta-adrenergic receptor kinase 1 (Homo sapiens), P25098. FAM-aptamer displacement from GRK2. inhibition of aptamer binding, % at 10 µM. actives 0.59% (n = 330,000). AID 488847, 2010;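 active means inhibition of aptamer binding above 40%, roughly 3 SD of noise, on plates passing a quality check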;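 further: median bead fluorescence of bound FAM aptamer so fluorescent compounds give negative values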
TMEM16A reconf = TMEM16A chloride channel inhibitors, confirmation, cell-based, re-confirmation; inhibition, % at 10 µM; HEK293 TMEM16A/YFP-H148Q, iodide quench fluorescence; ionomycin added to raise cell calcium; actives 39% (n = 2,300); AID 652189, 2013; shares compounds with TMEM16A inh;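 active means mean duplicate percent inhibition, scaled so buffer wells are 0 and the reference blocker 100, over three buffer SD above buffer mean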
HEK293 Ca mobil = calcium mobilization in TMEM16A/YFP HEK293 cells, confirmation, counter-screen for TMEM16A inhibitor project. shares compounds with TMEM16A inh. Fluo4 calcium mobilization. calcium response (% of ionomycin), % at 10 µM. actives 2% (n = 2,300). AID 652231, 2013;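 active means duplicate-averaged calcium signal over 20% of the ionomycin maximum, relative to buffer baseline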;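 further: each well's signal is peak minus trough fluorescence divided by its pre-addition baseline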
YFP-HEK293 quench = iodide YFP quench changes in parental YFP-HEK293, counter-screen for TMEM16A inhibitor project, cell-based; shares compounds with TMEM16A inh; ionomycin; YFP ratio F(max-min)/F0 at 10 µM; 2,300 tested, under 10 active;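 active means yellow fluorescent protein signal ratio exceeding the buffer control mean by over 5 SD of those controls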;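 further: ratio is mean of duplicate wells from kinetic YFP trace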
ClC-1 inh = ClC-1 chloride channel inhibition, selectivity assay for TMEM16A inhibitor project, cell-based, voltage-dependent ClC-1; shares compounds with TMEM16A inh; CHO ClC-1-YFP, iodide influx fluorescence quench; iodide control reads 0, buffer control 100; ratio percent, % at 10 µM; 2,300 tested, under 10 active; AID 652236, 2013;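 active means duplicate-mean ratio percent above the mean of iodide-only control wells, which defines zero, plus 5 of their SD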;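 further: higher percent means stronger block of ClC-1 iodide influx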
Each line names hits and unclear results; the compound was inactive in the other large screens (follow-up assays come after a bar, where shown).

Cc1cccc(OCC(=O)NCC(=O)N/N=C/c2c(C)[nH]c3ccccc23)c1	none (no result: TLR4 MyD88 comp)
Clc1ccc2ccc3cccnc3c2n1	none (no result: TLR4 MyD88 comp)
NC(Cc1ccc(C(F)(F)F)cc1)c1csc(Nc2ccc(S(N)(=O)=O)cc2)n1 (centres undefined)	none (no result: TLR9-MyD88 inh, TMEM16A act, TMEM16A inh, TLR4 MyD88 comp, GRK2 inh)
CN(CC(=O)Nc1ccccc1Cl)C(=O)COC(=O)c1ccc(Cl)nc1	none (no result: TLR4 MyD88 comp)
CCS(=O)(=O)Nc1cccc(C2=NN(S(=O)(=O)c3ccccc3)C(c3cccs3)C2)c1 (centres undefined)	none | TMEM16A reconf inactive | HEK293 Ca mobil inactive | YFP-HEK293 quench inactive | ClC-1 inh inactive
CC(C)Cn1c(N)c(C(=O)COC(=O)CCc2nc3ccccc3s2)c(=O)n(C)c1=O	TMEM16A inh 100 | TMEM16A reconf 21.0% | HEK293 Ca mobil inactive | YFP-HEK293 quench inactive | ClC-1 inh inactive
CCCCOC(=O)Nc1ccc(N2CCCCC2)cc1	none | TMEM16A reconf inactive | HEK293 Ca mobil inactive | YFP-HEK293 quench inactive | ClC-1 inh inactive
O=C(NC1CCCCC1)c1nc2c(nnn2Cc2ccccc2Cl)c(=O)[nH]1	none
CC1C(=O)N2CCCc3cc(NC(=O)c4ccccc4Br)cc1c32 (centres undefined)	none (no result: TLR4 MyD88 comp)
CCOC(=O)N1CCN(C(=O)c2cc(COc3ccc4ncccc4c3)on2)CC1	TMEM16A inh 25 | TMEM16A reconf 31.0% | HEK293 Ca mobil inactive | YFP-HEK293 quench inactive | ClC-1 inh inactive
COc1ccc(C(C)(O)c2nc(-c3cccc(NC(C)=O)c3)cs2)cc1 (centres undefined)	none (no result: TLR9-MyD88 inh, TMEM16A act, TMEM16A inh, TLR4 MyD88 comp, GRK2 inh)
N#Cc1c(NC(=O)c2ccc([N+](=O)[O-])o2)sc2c1CCC2	TMEM16A inh 100 (no result: TLR4 MyD88 comp) | TMEM16A reconf 41% | HEK293 Ca mobil inactive | YFP-HEK293 quench inactive | ClC-1 inh inactive
N#CC(c1ccccc1)c1ccc2c(C(F)(F)F)cc(C(F)(F)F)nc2n1 (centres undefined)	TMEM16A inh 100 | TMEM16A reconf 42.5% | HEK293 Ca mobil inactive | YFP-HEK293 quench inactive | ClC-1 inh inactive
CC(SC1CCCC1)C(=O)Nc1ccnn1C(C)C (centres undefined)	none | TMEM16A reconf inactive | HEK293 Ca mobil inactive | YFP-HEK293 quench inactive | ClC-1 inh inactive
CN(C)c1ccc(N=C/C=C2\N(C)c3ccccc3C2(C)C)cc1	none | TMEM16A reconf inactive | HEK293 Ca mobil inactive | YFP-HEK293 quench inactive | ClC-1 inh inactive
CCOc1ccc(OCC)c(NC(=O)CCn2c(=O)oc3ccccc32)c1	TMEM16A inh 100 | TMEM16A reconf inactive | HEK293 Ca mobil inactive | YFP-HEK293 quench inactive | ClC-1 inh inactive
Cc1ccc(Cl)cc1N1CCN(C(=O)COc2ccc(S(=O)(=O)NC(C)C)cc2)CC1	TMEM16A inh 25 | TMEM16A reconf inactive | HEK293 Ca mobil inactive | YFP-HEK293 quench inactive | ClC-1 inh inactive
COc1ccc(C(=O)C[C@@H]2OC[C@H](C(C)C)N2S(=O)(=O)c2ccc(C)cc2)cc1OC	none (no result: TLR9-MyD88 inh, TMEM16A act, TMEM16A inh, TLR4 MyD88 comp, GRK2 inh)
